Screening data as filed in PubChem BioAssay.
Shown are actives, neighbours in structure and some others; about 22% of the full set was active somewhere.
LmPK inh = LmPK (Leishmania mexicana) enzyme inhibition | Q27686 | purified LmPK, Kinase-Glo ATP luminescence, 1 h | Potency, µM (top dose mostly 57.5 µM), for inactives: at the top dose activity change, negative = inhibition, most hits filed as inhibitors | 290,000 tested, 0.37% active | AID 1721; note: potency is the fitted concentration of half-maximal effect; % is set by controls: 0 for no effect and ±100 for the full control effect
Target sequence (Q27686 whole entry, looked up): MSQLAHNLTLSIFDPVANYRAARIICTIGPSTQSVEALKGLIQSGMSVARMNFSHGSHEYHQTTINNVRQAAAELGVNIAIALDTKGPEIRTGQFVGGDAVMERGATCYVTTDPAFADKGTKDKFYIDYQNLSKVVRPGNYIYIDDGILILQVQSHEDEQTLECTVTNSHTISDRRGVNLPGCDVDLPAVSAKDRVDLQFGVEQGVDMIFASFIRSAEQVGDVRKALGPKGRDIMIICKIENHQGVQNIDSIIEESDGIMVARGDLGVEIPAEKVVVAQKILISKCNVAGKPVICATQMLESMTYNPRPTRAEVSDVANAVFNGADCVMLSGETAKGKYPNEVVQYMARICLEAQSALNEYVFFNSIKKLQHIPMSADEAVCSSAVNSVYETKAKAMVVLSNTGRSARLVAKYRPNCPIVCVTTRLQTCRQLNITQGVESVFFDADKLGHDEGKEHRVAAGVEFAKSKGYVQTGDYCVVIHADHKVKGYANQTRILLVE
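Kinase-Glo luminescence read after 1 h RT reaction of 0.1 nM LmPK with 0.5 mM PEP and 0.1 mM ADP. Activity scaled between uninhibited and enzyme-free controls.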
Pf growth 48h = P. falciparum growth inhibition at 48 hours (one generation); P. falciparum luciferase growth in erythrocytes, 48 h; 310,000 tested, 5.9% active; Potency, µM (doses to about 28.7 µM), for the others: top-dose activity change, negative = inhibition, hits mostly inhibitors; note: potency is the fitted concentration of half-maximal effect; % is set by controls: 0 for no effect and ±100 for the full control effect
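Growth was read as firefly luciferase luminescence after a 48 h, 37 C, 5% CO2 exposure of compounds to reporter-bearing P. falciparum cultures (0.1% parasitemia, 2% hematocrit final) in Albumax-supplemented RPMI 1640.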
Pf growth 96h = P. falciparum growth inhibition at 96 hours; P. falciparum luciferase reporter growth, 96 h; Potency, µM (doses to about 28.7 µM), inactives show at the highest dose activity change, negative = inhibition, usual class: inhibitors; 320,000 tested, 6.9% active; note: potency is the fitted concentration of half-maximal effect; % is set by controls: 0 for no effect and ±100 for the full control effect
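96 h incubation, 37 C, 5% CO2, of luciferase-reporter P. falciparum-infected RBCs (2% hematocrit, 0.05% parasitemia final) with test compounds; endpoint luminescence.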
CHX counter = affects cycloheximide protein synthesis inhibition readout, counter-screen; cell reporter, cycloheximide protein synthesis inhibition counterscreen; max response, %; 300,000 tested, 12% active; AID 2314; in the data active = max response mostly above about 13%, no sharp cut-off; inactive = mostly below about 14%; note: read at 38.3 µM for the half of the compounds with a filed dose; 0% is about no effect
Shiga inhibitor = Shiga toxin inhibition. inhibition, % at 38.7 µM. 290,000 tested, 9.2% active. AID 2315. Vero cells, Shiga toxin protein synthesis inhibition reporter; in the data active = inhibition mostly above about 28%, no sharp cut-off; inactive = mostly below about 43%; note: 0% is about no effect
* = called active by the depositor; i = inactive; ? = inconclusive; . = no result shown; [ ] = dose if it differs, or a comment. Unless noted, calls come from the whole dose curve; as a rule, active = well fitted inhibition curve with a large enough effect; inconclusive = small, poorly fitted or top-dose-only effect, or another doubt; inactive = no such curve, though single readings can be large or run the other way.

SMILES	LmPK inh	Pf growth 48h	Pf growth 96h	CHX counter	Shiga inhibitor
Cc1ccccc1NC1=C/C(=N\S(=O)(=O)c2cccs2)c2ccccc2C1=O	?	0.0928µM*	.	7.4	-25.6
CCC1CCCCN1CCCNC(=O)c1ccc2c(c1)c(C)c(C)n2C (configuration not stated)	-1.1%	?	12.1%	-0.1	-5.9
NNC(=O)Cn1nnc(-c2ccc(C(F)(F)F)cc2)n1	2.6%	17.0%	21.8%	1.0	-5.1
C=CCNc1ncnc2c1[nH]c1ccc(C)cc12	3.2%	?	?	43.5*	79.4*
Cc1ccc(NC(=O)C2CCCN2C(=O)OC(C)(C)C)cc1C (configuration not stated)	0.0%	?	?	-3.7	-6.7
NC(=O)C1=C[C@H](c2ccccc2)C[C@H](OCc2ccc(CO)cc2)O1	6.8%	20.9%	53.6%	36.1*	27.4*
COc1ccccc1CCCNC(=O)C1CCC(=O)N(Cc2ccccc2F)C1 (configuration not stated)	-1.0%	13.6%	?	40.7*	99.6*
COc1cc(NC(=O)CN2C(=O)NC(C)(c3ccccc3)C2=O)c(C)cc1[N+](=O)[O-] (configuration not stated)	-1.1%	?	11.7µM*	-4.9	-10.7
CCOc1ccc(NC(=O)C[n+]2ccc(N(C)C)cc2)cc1	-0.3%	0.657µM*	?	-3.4	-7.3
COc1ccc(NC(=O)c2cn(CCC#N)nc2-c2cc3ccccc3o2)cc1	-0.8%	-23.9%	-21.8%[5.75 µM]	-3.6	-0.9
Cc1ccc(-n2cc(CN(C)CCc3cn[nH]c3)c(-c3cccc(C)c3)n2)cc1	7.4%	?	2.8%	0.9	8.1
CC(C)Oc1ccc(S(=O)(=O)N2CCCCC2)cc1NC(=O)CN1C(=O)NC2(CCCC2)C1=O	.	11.7µM*	?	.	.
COc1ccccc1-c1coc2cc(OC(=O)/C=C/c3ccccc3)ccc2c1=O	2.9%	37.9%	?	-3.5	-4.9
CCN(CC)C1=C(Cl)C(=O)C(Cl)C12OCCO2 (configuration not stated)	-14.2%	14.7µM*	-6.5%	7.5	-4.7
O=C1/C(=C/c2ccccc2)SC(=S)N1CCCC(=O)N1CCCCC1CCO (configuration not stated)	11.2%	?	7.38µM*	4.1	-3.0
CN1CCN(c2ccc(S(=O)(=O)N3CCCCC3)cc2NC(=O)c2ccc3ccccc3c2)CC1	0.2%	9.28µM*	9.28µM*	-1.7	13.5
C#CCOCCOCCOCCNc1nc(N2CCN(C(=O)Cn3cc(CCCN=C(N)N)nn3)CC2)nc(N2CCN(C(=O)[C@H]([C@@H](C)CC)n3cc(CCCN=C(N)N)nn3)CC2)n1	5.9%	1.17µM*	0.037µM*	-4.5	-14.2
COc1cccc(-c2cc(C(=O)N3CCCCCC3)no2)c1	-12.9%	147.5%	?	37.1*	54.1*
CCCOc1ccc(C(=O)CCNc2cccc(Cl)c2)cc1	0.3%	51.6%	-7.6%	25.2*	129.7*
Cc1ccc(CSc2nnc(-c3ccccn3)n2C)cc1	-10.7%	-5.5%	11.9%	24.4*	93.7*
O=C1CCCN1CCCNc1ncnc2c1[nH]c1ccc(Cl)cc12	-1.6%	?	?	13.1*	57.4
CCOC(=O)c1c(NC(=S)N2CCCCC2)sc2c1CCN(C(=O)OCC)C2	3.3%	?	?	1.1	4.4
CC(C)OC(=O)CCCNc1ccc([N+](=O)[O-])cc1[N+](=O)[O-]	5.6%	-14.3%	?	-4.8	-10.4
COc1ccc(C2=NOC(C(=O)NCCN3CCOCC3)C2)cc1 (configuration not stated)	-2.9%	?	27.3%	0.4	1.3
COc1ccc(O)c(CN2CCCC(N3CCN(c4ccc(F)cc4)CC3)C2)c1 (configuration not stated)	3.1%	4.15µM*	?	7.5	8.2
SMILES	LmPK inh	Pf growth 48h	Pf growth 96h	CHX counter	Shiga inhibitor
Cn1c(-c2ccc3c(c2)OCO3)cnc1NCc1ccccc1	-2.5%	15.0%	34.0%	38.5*	56.3
CC(=O)Nc1ccc(C(=O)COC(=O)c2cccs2)c(F)c1	.	-10.8%	-8.4%	.	.
COCCCN(C(=O)c1ccccc1)c1nc(-c2ccc(OC)cc2)cs1	-2.2%	?	?	0.7	-2.6
O=C(O)c1ccccc1NS(=O)(=O)c1ccc(NNC(=S)Nc2ccc(OC(F)F)cc2)c([N+](=O)[O-])c1	10.6%	-12.9%	?	-4.9	-9.9
CCOc1cc(CN2CCCC(N3CCc4ccccc4C3)C2)ccc1O (configuration not stated)	2.9%	?	413.8%	-1.5	10.7
C=CCn1c2ccccc2c(=O)c2cc(C#Cc3ccccn3)ccc21	.	?	2.08µM*	.	.
COC(=O)C1=CN(C(C)C)C=C(C(=O)OC)C1c1cc(Br)c(OC)c(OC)c1	6.0%	4.65µM*	7.38µM*	8.4	29.6
CSc1ccc(COC(=O)CCS(=O)(=O)c2ccc(C)cc2)cc1	.	?	18.8%	.	.
CCN(CC)c1ccc(/C=N/NC(=O)c2cccc(S(=O)(=O)N3CCOCC3)c2)c(O)c1	0.8%	10.4µM*	?	-2.9	-30.1
COc1ccc(NC(=S)NC(=O)CC(C)C)c(OC)c1	-3.7%	25.5%[5.75 µM]	i	20.7*	50.4*
CCOC(=O)c1oc2ccc(CNC3CCCCC3)c(Cl)c2c1C	-0.8%	?	-21.6%	-1.5	-3.2
COc1ccc2c(=O)c(-c3ccccc3)coc2c1	?	i	153.1%	51.6*	84.2*
CCc1ccc(OCCCC(=O)NCc2ccco2)cc1	3.8%	?	50.4%	2.4	10.3
CCOc1cc(C(=S)N2CCCC2)ccc1OC	4.8%	.	12.0%	-2.4	-6.4
CN1CCN(C(=O)c2cc3cc(F)ccc3[nH]2)CC1	-3.4%	14.7µM*	0.0%	15.8	-7.1
COCCNC(=O)c1cccc(OC2CCN(Cc3ccc(F)c(OC)c3)CC2)c1	-3.4%	3.7%	?	1.7	1.5
O=C(NCc1ccc2c(c1)OCO2)C1COc2ccccc2O1 (configuration not stated)	4.1%	58.9%	?	13.4	33.9*
C/C(=N\NC(=O)CNc1ccccc1)c1ccccc1	1.4%	0.0%	i	1.6	-5.7
